This is a sample that favours compounds with a hit; in the whole collection about 4.6% have one here.
HCV inh = inhibitors of hepatitis C virus infection; Huh7.5.1 HCVcc-Cre infection, luciferase reporter, 44 h; Potency, µM (titrated, usually from 41.8 µM), most hits filed as inhibitors; 3.4% of 340,000 active; active = well fitted inhibition curve with a large enough effect; inconclusive = small, poorly fitted or top-dose-only effect, or another doubt; inactive = no such curve, though single readings can be large or run the other way
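Luciferase read-out (15 sec integration) after a 15 min room-temperature substrate step quantifies HCVcc-Cre infection. Cells, 1,000 per well, had compound added 4 h post-plating, then virus at ~0.5 moi, and were cultured 44 h.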
Vaccinia Venus = inhibitors of vaccinia virus (Venus reporter); Vaccinia virus Venus reporter expression, fluorescence; Potency, µM (doses to about 36.5 µM), actives largely listed as inhibitors; 0.46% of 330,000 active; AID 720580; calls by dose curve; tested in A549 cells; note: nearly all actives have a fitted effect of over 30% in size
Vaccinia mCherry = vaccinia inhibition (mCherry reporter). Vaccinia virus mCherry reporter infection, fluorescence. 0.63% of 310,000 active. Potency, µM (series often up to 36.5 µM), most hits filed as inhibitors. AID 720579; calls by dose curve; tested in A549 cells; note: nearly all actives have a fitted effect of over 35% in size
Lassa entry inh = inhibitors of Lassa virus binding or cell entry. 1.2% of 300,000 active. Lassa virus pseudotype entry inhibition, cell reporter. Potency, µM (highest dose often 37.9 µM), actives largely listed as inhibitors; calls by dose curve; tested in HEK293 cells; note: nearly all actives have a fitted effect of over 50% in size
MARV entry inh = Marburg virus entry inhibition; Marburg virus pseudotyped entry inhibition, cell reporter; Potency, µM (top dose mostly 37.8 µM), actives largely listed as inhibitors; 1.8% of 300,000 active; calls by dose curve; tested in HEK293 cells
Hits are given with their value; – = inactive; ? = inconclusive; · = no result given.

SMILES	HCV inh	Vaccinia Venus	Vaccinia mCherry	Lassa entry inh	MARV entry inh
CCCCn1c2ccccc2c2nnc(SCC(=O)Nc3ccc(NC(C)=O)cc3)nc21	·	–	–	–	–
CCCCCCN1C[C@H](n2cc(COC(=O)c3ccccc3)nn2)[C@@H](O)C[C@@H]1c1ccc(OC)cc1	·	–	–	·	·
CCN(CC)c1nc(NC2CCN(C)CC2)c2cc(OC)c(OC)cc2n1	·	?	–	·	·
CCn1c(=O)c(=O)n(CC)c2cc(N3CCCCC3)c(NC(=O)c3cccc(OC)c3)cc21	·	–	–	–	–
O=C(CSc1ccc2nc(-c3ccccc3)cn2n1)Nc1cccc(F)c1	·	–	–	–	·
CCOc1ccc(CCNC(=O)c2cc3sccc3n2CC)cc1OCC	7.9µM	–	–	15µM	?
CC(C)CCNC(=O)C(C)N(Cc1ccc(F)cc1)C(=O)c1ccc(CN2CCOCC2)o1 (stereo unspecified)	–	–	–	–	–
COc1cc2nc(C3CCC3)nc(N3CCN(c4ccccc4OC)CC3)c2cc1OC	3.2µM	?	?	?	?
[O-][n+]1c(/C=C/c2ccccc2)ccc2ccccc21	10µM	·	·	·	·
CC(=O)Nc1ccccc1-c1nc(CNC(=O)c2ccc(F)c(F)c2)c(C)o1	·	–	–	·	·
Cc1cc(C(=O)N2CCCC(N3CCN(c4cccc(C(F)(F)F)c4)CC3)C2)c(C)o1 (stereo unspecified)	13µM	·	·	·	·
CN1CCN(CCCNC(=O)c2cnn(-c3ccccc3)c2C2CCN(C(=O)OC(C)(C)C)CC2)CC1	·	–	–	?	·
CCCC[n+]1c2ccccc2cc2ccccc21	6.3µM	?	–	·	·
COc1cccc(NC(=O)COc2ccccc2C(=O)Nc2ccccc2)c1	·	–	–	·	·
CCn1cc2nc(SCc3ccccc3F)n(Cc3ccc(C)cc3)c(=O)c2n1	·	–	–	?	·
COc1ccc(Br)cc1/C=C/C(=O)c1ccc(NC(C)=O)cc1	?	5.6µM	4.5µM	4µM	?
Cc1ccc(S(=O)(=O)N2CCCC2CNC(=O)C(=O)Nc2ccc(F)cc2)cc1 (stereo unspecified)	?	?	?	5µM	–
COc1ccc(/C=C2\C=Cc3ccccc32)cc1	·	–	–	·	·
CCNC(=S)N/N=C/c1cccc(/C=N/NC(=S)NCC)c1	–	–	–	–	–
COc1ccc(C2c3ccsc3CCN2C(=O)NC(C)(C)C)cc1 (stereo unspecified)	22µM	·	·	·	·
O=C(Nc1ccc(-c2nc3ccccc3[nH]2)cc1)c1ccco1	?	–	–	?	–
COC(=O)CSC1=C(C#N)C(c2ccc(C)o2)CC(=O)N1 (stereo unspecified)	–	–	–	?	1.8µM
CCOC(=O)c1c(NC(NC(=O)C(C)C)C(Cl)(Cl)Cl)sc2c1CCC2 (stereo unspecified)	?	–	–	?	11µM
COC(=O)C1=C(C)N(CCC(C)O[Si](C)(C)C(C)(C)C)C(=O)N(C(C)=O)C1c1ccccc1 (stereo unspecified)	·	·	·	·	–
COc1ccc(NC(=O)C2C3C=CC4(O3)C2C(=O)N(CCN2CCCCC2)C4C(=O)NC2CCCC(C)C2C)cc1 (stereo unspecified)	–	–	–	–	5µM
SMILES	HCV inh	Vaccinia Venus	Vaccinia mCherry	Lassa entry inh	MARV entry inh
COc1ccc(CNC(=O)CSc2nnc3c(n2)[nH]c2ccc(OC)cc23)cc1	–	–	–	·	?
CC(=O)Nc1ccc(NC2=C/C(=N/S(=O)(=O)c3cccs3)c3ccccc3C2=O)cc1	?	11.2µM	?	?	5.01µM
NC(N)=N/N=C/c1c(Cl)cccc1Cl	–	–	–	?	11.2µM
CN(C)c1ccc(/C=C/c2ccc3c4ccccc4ccc3[n+]2-c2ccccc2)cc1	1µM	–	–	11.2µM	?
CCCCN=c1scc(-c2ccc3c(c2)NC(=O)CO3)n1N=C1CCCC1	7.94µM	·	·	?	?
CCSc1nc2c(c(-c3ccc(C)o3)c1C#N)CCCC2	?	–	–	–	–
CC(C)CO/N=C1/C[C@@H](O)[C@@H](O)[C@@H]2[C@@H]3C(=O)N(C4CCCCC4)C(=O)[C@H]3CC[C@H]12	·	·	·	·	–
c1ccc(CNC2CCCCCCC2)cc1 (tested in a mixture with another compound)	–	–	–	?	?
O=C(O)c1cccs1	·	–	–	·	·
c1c2c(cc3sc(N4CCOCC4)nc13)OCO2	–	–	–	?	?

From PubChem
